An excerpt weighted towards active compounds, which were near 12% of everything screened.
Sfp PPTase inh – blocks B. subtilis Sfp PPTase activity; Q9F4F7; Biochemical Sfp PPTase activity, qHTS; Potency, µM, hits mostly inhibitors; actives 3.5% (n = 310,000);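 note: the enzyme is Sfp with the accession as filed and its product quenches rhodamine fluorescence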
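After 15 min at room temperature with compound, 15 nM Sfp received 5 uM rhodamine-CoA plus 12.5 uM BHQ-2-ybbR (50 mM Hepes pH 7.6, 10 mM MgCl2). Rate came from the fluorescence difference over 30 min, ex 525/em 598 nm.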
HP1b binding inh – blocks HP1-beta chromodomain binding to methylated histone tails; P83916; AlphaScreen HP1-beta / biotin-H3K9me3 peptide binding; Potency, µM (series often up to 114 µM), most hits filed as inhibitors; actives 0.56% (n = 390,000); AID 540317; note: nearly all actives have a fitted effect of over 70% in size
Target sequence (P83916 whole entry, looked up): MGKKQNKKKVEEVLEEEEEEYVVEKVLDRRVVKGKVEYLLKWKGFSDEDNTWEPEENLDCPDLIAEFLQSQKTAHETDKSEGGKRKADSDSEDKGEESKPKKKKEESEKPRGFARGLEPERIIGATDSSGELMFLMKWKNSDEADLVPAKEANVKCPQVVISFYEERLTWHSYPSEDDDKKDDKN
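Compound inhibition of the preformed complex between 50 nM HP1-beta and 50 nM biotinylated H3K9me3 peptide was read by AlphaScreen. Buffer was PBS pH 7.4 with 0.01% Tween-20. Incubations ran 30 min at room temperature, with 10 ug/mL donor/acceptor beads.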
BAZ2B block – blocks human BAZ2B. Q9UIF8. AlphaScreen BAZ2B-H3K14Ac peptide displacement. Potency, µM (top dose mostly 114 µM), most hits filed as inhibitors. actives 4.4% (n = 360,000). AID 504333; note: nearly all actives have a fitted effect of over 60% in size
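AlphaScreen luminescence quantifies BAZ2B engagement of H3K14Ac peptide; the protein and biotinylated peptide are both at 50 nM final, buffer PBS pH 7.4 with 0.01% Tween-20, all steps at room temperature.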
G9a inh – G9a (human) methyltransferase inhibition | Q96KQ7 | G9a H3K9 monomethylation, AlphaScreen, 2 h | Potency, µM (highest dose often 102 µM), usual class: inhibitors | actives 8.8% (n = 350,000); note: nearly all actives have a fitted effect of over 75% in size
Target sequence (Q96KQ7 913-1193 limits assumed): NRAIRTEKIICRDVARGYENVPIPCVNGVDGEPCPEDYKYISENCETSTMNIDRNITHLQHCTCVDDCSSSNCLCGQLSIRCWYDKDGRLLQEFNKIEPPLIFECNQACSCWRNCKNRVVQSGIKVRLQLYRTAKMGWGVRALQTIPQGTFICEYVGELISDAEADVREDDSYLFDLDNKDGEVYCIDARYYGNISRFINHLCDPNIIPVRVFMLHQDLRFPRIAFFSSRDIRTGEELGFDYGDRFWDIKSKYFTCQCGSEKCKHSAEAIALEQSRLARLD
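Chemiluminescent proximity detection of H3K9 monomethylation, read after 10 min bead incubation in the dark. Reaction: 20 nM G9a, 500 nM biotin-H3K9 peptide, 20 uM SAM cofactor, 2 h, room temperature, following 15 min enzyme-compound preincubation.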
JMJD2A Tudor – JMJD2A Tudor domain (human) inhibition; O75164; actives 4.4% (n = 390,000); Potency, µM (top dose mostly 114 µM), usual class: inhibitors; AlphaScreen JMJD2A-Tudor / H3K4me3 peptide binding; note: nearly all actives have a fitted effect of over 50% in size
Each line names hits and unclear results; the compound was inactive in the other large screens. Calls come from the whole dose curve; as a rule, active = well fitted curve in the direction sought with a large enough effect; inconclusive = small, poorly fitted or top-dose-only effect, or another doubt; inactive = no such curve, though single readings can be large; an effect the other way counts as inactive or inconclusive.

CC(O)CC(C(=O)NNc1ccccc1)C(=O)NNc1ccccc1 (configuration not stated)	G9a inh 3.16µM
COC(=O)c1ccc(CSC2=NC[C@@H]3[C@@H]4C(=O)N(Cc5ccccc5)C(=O)[C@@H]4[C@](Cc4ccccc4)(C(=O)OC)N23)cc1	JMJD2A Tudor 79.4µM (no result: Sfp PPTase inh, BAZ2B block, G9a inh)
COc1cc(OC)c(NC(=O)N2CCC(CN3CCCC3)CC2)cc1Cl	none (no result: Sfp PPTase inh)
O=[N+]([O-])c1ccc(N/N=C2\CC3CC=CC23)c([N+](=O)[O-])c1 (configuration not stated)	Sfp PPTase inh inconclusive, HP1b binding inh 14.1µM, BAZ2B block 3.16µM, G9a inh 14.1µM, JMJD2A Tudor 14.1µM
COc1ccccc1Nc1nnc(SCc2nnc(-c3cc(OC)c(OC)c(OC)c3)o2)s1	G9a inh 14µM, JMJD2A Tudor inconclusive
O=C(c1ccco1)N1CCN(C(=O)c2ccc(COc3ccc4c(c3)CCC4)o2)CC1	BAZ2B block 50µM, JMJD2A Tudor inconclusive
Clc1nc(-c2cccnc2)nc2scc(-c3ccccc3)c12	none
CCN1CCN(C(=O)COCc2cc(-c3ccc4c(c3)OCO4)on2)CC1	G9a inh inconclusive
COc1ccc(C=CC(=O)c2ccc(OC)c(OC)c2O)cc1OC	HP1b binding inh inconclusive, JMJD2A Tudor 50.1µM (no result: Sfp PPTase inh, BAZ2B block, G9a inh)
CN(C)CCN=Cc1c(O)n(Cc2ccccc2)c(=O)c2ccccc12	G9a inh 56.2µM
O=[N+]([O-])c1cccc(S(=O)(=O)Nc2ccc(S(=O)(=O)N3CCCC3)cc2)c1	none (no result: Sfp PPTase inh, BAZ2B block, G9a inh)
CC(=O)Nc1ccc(NC2=CC(=O)c3ccccc3C2=O)cc1	Sfp PPTase inh 56µM, BAZ2B block 13µM, G9a inh 2µM, JMJD2A Tudor 25µM
CC(=O)n1c2c(c3ccccc31)OC(N)=C(C#N)C2c1ccc(C(C)C)cc1 (configuration not stated)	G9a inh inconclusive
CCN(c1ccccc1)S(=O)(=O)c1cc(NC(=O)CN2CCN(C)CC2)ccc1Cl	HP1b binding inh inconclusive, JMJD2A Tudor 0.891µM (no result: Sfp PPTase inh, BAZ2B block, G9a inh)
C=CCn1c(SCC(=O)Nc2ccc(N(C)C)cc2)nnc1-c1cccc(C)c1	BAZ2B block 45µM, G9a inh 7.9µM, JMJD2A Tudor 50µM
CCOC(=O)C1CCN(CCC(=O)Nc2ccc(Br)c(C)c2)CC1	none
O=C(CNc1cccc2ccccc12)N/N=C/c1cccc(Oc2ccccc2)c1	BAZ2B block inconclusive, G9a inh 10µM, JMJD2A Tudor inconclusive
CCCCCCCCCCCCCCC[C@H](O)[C@H](N)CO	Sfp PPTase inh 71µM (no result: HP1b binding inh, BAZ2B block, JMJD2A Tudor)
Cc1ccc(NS(=O)(=O)c2ccc(Br)s2)nc1	Sfp PPTase inh inconclusive, G9a inh 40µM
Cc1nn(-c2ccccn2)c2c1-c1nc(N3CCOCC3)ncc1CC2	Sfp PPTase inh 44.7µM, G9a inh inconclusive
O=C(NCc1ccccc1F)C1CCCN(C(=O)N2CCOc3ccccc32)C1 (configuration not stated)	G9a inh inconclusive (no result: Sfp PPTase inh)
COc1cc(OC)cc(C2=Nn3c(nnc3-c3ccccc3O)SC2)c1	none (no result: HP1b binding inh, BAZ2B block, G9a inh)
CCCCC(CC)CNC(=O)c1ccc2c(=O)n(Cc3ccc(OC)cc3)c(=O)[nH]c2c1 (configuration not stated)	none (no result: Sfp PPTase inh)
CCOc1ccc(NC(=O)Nc2c[nH]c(=O)[nH]c2=O)cc1	none (no result: Sfp PPTase inh)
O=c1[nH][nH]c(-c2ccccc2O)c1C(C[N+](=O)[O-])c1cccc(Cl)c1 (configuration not stated)	none
OCCN1CC(O)C(O)C(O)C1CO (configuration not stated)	none (no result: HP1b binding inh, BAZ2B block, JMJD2A Tudor)
Cc1ccc(NC(=O)N2CCc3cc(S(=O)(=O)N4CCC(C)CC4)ccc32)cc1F	none (no result: Sfp PPTase inh)
O=C(/C(=C\c1ccccc1)c1nc2ccccc2[nH]1)c1ccc(Cl)cc1	none
CCCCn1c(-c2cc(Cl)ccc2OC)n[nH]c1=S	Sfp PPTase inh inconclusive, G9a inh 2µM, JMJD2A Tudor 13µM
COc1ccc(OCc2nc3c4c(-c5ccc(OC)cc5)c(-c5ccc(OC)cc5)oc4ncn3n2)cc1	none (no result: Sfp PPTase inh)
O=P(c1ccccc1)(c1ccccc1)C(c1ccccn1)P(=O)(c1ccccc1)c1ccccc1	none
COc1ccc(OC)c(S(=O)(=O)N2CCN(Cc3nc4ccc(C)cc4o3)CC2)c1	none (no result: Sfp PPTase inh)
CC1(C)OC(c2ccccc2)=C/C(=C/C=C2C(=O)c3ccccc3C2=O)O1	HP1b binding inh inconclusive, BAZ2B block 1.4µM, G9a inh 2.5µM, JMJD2A Tudor 3.2µM
CC(C)(C)N1C(=O)[C@H]2[C@H]3[C@H](O)[C@H](O)C/C(=N/NC(=O)OCc4ccccc4)[C@@H]3CC[C@@H]2C1=O	none (no result: HP1b binding inh, BAZ2B block, G9a inh, JMJD2A Tudor)
CCCC12CN3CC(C)(CN(C1)C3c1ccco1)C2=O (configuration not stated)	JMJD2A Tudor 56µM
COc1ccccc1CN1CC[C@@]2(CCCN(C(=O)c3c(C)noc3C)C2)C1	none (no result: HP1b binding inh, BAZ2B block, JMJD2A Tudor)
COc1ccc(Cn2c(SCc3ccccc3C)nc3cc(OC)c(OC)cc3c2=N)cc1	Sfp PPTase inh 1.3µM, BAZ2B block inconclusive, G9a inh 40µM (no result: HP1b binding inh, JMJD2A Tudor)
O=c1c2cc(N3CCOCC3)ccc2[nH]c(=S)n1CCN1CCCC1	G9a inh inconclusive, JMJD2A Tudor inconclusive
C=CCn1c(CSc2ccc(C)cc2)n[nH]c1=S	G9a inh 8.91µM
Cc1ccc(CN2CCN(CC3CC4C=CC3C4)CC2)cc1 (configuration not stated)	Sfp PPTase inh inconclusive, HP1b binding inh inconclusive, BAZ2B block 28.2µM, G9a inh inconclusive, JMJD2A Tudor 5.62µM
CCCN(CC(=O)Nc1cccc(Br)c1)CC(=O)Nc1ccc(F)c(F)c1F	G9a inh 11.2µM
CCN(CC)CCN(C(=O)c1ccc(C(=O)c2ccccc2)cc1)c1nc2ccc(OC)cc2s1	BAZ2B block inconclusive, G9a inh 45µM, JMJD2A Tudor inconclusive
Cc1cccc(-c2nc(CN3CCN(C(=O)C4CCCO4)CC3)cs2)c1 (configuration not stated)	G9a inh 71µM
CC(C)(C)C(=O)NC(=S)Nc1ccc(S(=O)(=O)Nc2nccs2)cc1	G9a inh 50µM
COc1cc2c(cc1OC)C(COc1ccc3c(C)cc(=O)oc3c1)N(C(=O)c1ccc(C)c(C)c1)CC2 (configuration not stated)	none (no result: Sfp PPTase inh)
CCOC(=O)C(C(=O)Nc1ccccn1)C1CCCCC1 (configuration not stated)	G9a inh 50µM, JMJD2A Tudor 89µM
Cc1[nH]n(-c2ccccc2)c(=S)c1C=Nc1ccc([N+](=O)[O-])cc1	Sfp PPTase inh 6.3µM, HP1b binding inh inconclusive, BAZ2B block 10µM, G9a inh 0.89µM, JMJD2A Tudor 1.8µM
O=C(CNCc1ccc(F)cc1)Nc1ccc(C(=O)N2CCCCC2)cc1	Sfp PPTase inh inconclusive, HP1b binding inh inconclusive, BAZ2B block 32µM, G9a inh 10µM, JMJD2A Tudor 1.1µM

Screening data (PubChem BioAssay)
